# Source: ChEMBL document CHEMBL2218924, “A broad activity screen in support of a chemogenomic map for kinase signalling research and drug discovery” (Biochem J, 2013)
# Columns and labels:
# [1] = molecular target: G protein-coupled receptor kinase 6 (Homo sapiens) (UniProt P43250); conditions: at 1 µM
# [2] = molecular target: G protein-coupled receptor kinase 5 (Homo sapiens) (UniProt P34947); conditions: at 1 µM
# Sequence of G protein-coupled receptor kinase 5 (Homo sapiens) (P34947 whole entry, looked up): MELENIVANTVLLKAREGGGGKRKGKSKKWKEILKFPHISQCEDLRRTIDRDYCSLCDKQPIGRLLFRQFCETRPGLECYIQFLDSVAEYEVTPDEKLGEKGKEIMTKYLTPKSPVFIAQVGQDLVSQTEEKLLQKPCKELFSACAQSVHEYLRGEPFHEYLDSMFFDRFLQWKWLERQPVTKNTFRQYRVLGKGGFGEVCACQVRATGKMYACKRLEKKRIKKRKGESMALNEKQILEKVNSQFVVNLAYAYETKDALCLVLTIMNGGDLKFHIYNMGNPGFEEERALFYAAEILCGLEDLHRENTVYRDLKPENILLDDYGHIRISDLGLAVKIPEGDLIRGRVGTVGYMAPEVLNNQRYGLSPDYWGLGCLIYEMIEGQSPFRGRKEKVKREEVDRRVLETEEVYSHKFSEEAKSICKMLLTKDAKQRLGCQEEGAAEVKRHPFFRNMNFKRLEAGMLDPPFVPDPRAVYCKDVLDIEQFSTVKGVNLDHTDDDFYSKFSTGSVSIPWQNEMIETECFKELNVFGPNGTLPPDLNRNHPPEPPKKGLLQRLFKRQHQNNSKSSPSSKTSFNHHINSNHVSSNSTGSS
# Sequence of G protein-coupled receptor kinase 6 (Homo sapiens) (P43250 whole entry, looked up): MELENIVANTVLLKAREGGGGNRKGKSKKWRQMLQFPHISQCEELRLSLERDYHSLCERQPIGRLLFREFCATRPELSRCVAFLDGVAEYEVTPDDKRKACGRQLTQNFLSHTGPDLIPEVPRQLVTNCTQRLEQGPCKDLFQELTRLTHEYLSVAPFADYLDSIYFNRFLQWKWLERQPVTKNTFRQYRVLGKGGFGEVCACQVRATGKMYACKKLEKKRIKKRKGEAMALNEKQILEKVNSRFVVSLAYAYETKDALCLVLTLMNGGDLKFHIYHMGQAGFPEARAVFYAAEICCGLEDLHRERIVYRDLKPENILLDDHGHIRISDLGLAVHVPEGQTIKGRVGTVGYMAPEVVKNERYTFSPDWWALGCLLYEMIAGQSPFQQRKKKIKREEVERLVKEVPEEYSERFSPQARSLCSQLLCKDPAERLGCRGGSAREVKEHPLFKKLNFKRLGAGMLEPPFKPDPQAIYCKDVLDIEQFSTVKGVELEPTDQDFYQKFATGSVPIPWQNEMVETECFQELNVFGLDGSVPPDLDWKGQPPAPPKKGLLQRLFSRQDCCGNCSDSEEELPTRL
Structure (SMILES),residual activity [1] [%],residual activity [2] [%]
CCOC(=O)c1c(C)[nH]c(/C=C2\C(=O)Nc3ccccc32)c1C,98,–
Cc1cc(Nc2nc(-c3ccccc3)nc3ccccc23)n[nH]1,76,–
Nc1n[nH]c2nnc(-c3c(-c4ccccc4)nn4ccccc34)cc12,87,93
N#Cc1c(NC(=O)c2cccc3ccccc23)sc2c1CCCC2,98,–
CC#CC(=O)Nc1cc2c(Nc3ccc(F)c(Cl)c3)ncnc2cn1,95,100
CCN1/C(=C/C(C)=O)Sc2ccc(OC)cc21,100,–
O=C1NC(=O)C(c2c[nH]c3ccccc23)=C1c1c[nH]c2ccccc12,98,–
CO[C@H]1C[C@@H]2CC[C@@H](C)[C@@](O)(O2)C(=O)C(=O)N2CCCC[C@H]2C(=O)O[C@H]([C@H](C)C[C@@H]2CC[C@@H](O)[C@H](OC)C2)CC(=O)[C@H](C)/C=C(\C)[C@@H](O)[C@@H](OC)C(=O)[C@H](C)C[C@H](C)/C=C/C=C/C=C/1C,89,95
